# HCMV inh – human cytomegalovirus inhibition; 4.5% of 410,000 active; activity change, negative = inhibition, % at 57.5 µM; HFF cells, HCMV-luciferase reporter, 72 h; active compounds read low; in the data active means activity change below about -60%; inconclusive means no clear call, values can overlap the other calls; inactive means above about -39%
#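 Luciferase read-out from HCMV-luciferase-infected HFFs (MOI 1 PFU/cell) 72 h post infection at 37C; compounds added after 16 h cell attachment; activity normalized between buffer-only basal and Salinomycin (10uM) inhibitor controls.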
# VACV Venus inh – vaccinia inhibition (Venus reporter); Vaccinia virus Venus reporter expression, fluorescence; Potency, µM (highest dose often 36.5 µM), for inactives: at the highest dose activity change, negative = inhibition, actives largely listed as inhibitors; 0.46% of 330,000 active; AID 720580; calls by dose curve; tested in A549 cells; further: potency means the concentration at half of the fitted maximal effect; nearly all actives have a fitted effect of over 30% in size
# FMDV inh – antivirals against foot and mouth disease virus | FMDV antiviral cell-based qHTS | Potency, µM (highest dose often 57.9 µM), for inactives: at the highest dose activity change, negative = inhibition, hits mostly inhibitors | 1.2% of 410,000 active; calls by dose curve; tested in HEK293T cells; further: read-out not given here; potency means the concentration at half of the fitted maximal effect; nearly all actives have a fitted effect of over 45% in size
# LASV entry inh – blocks Lassa virus binding to or entry into cells | Potency, µM (highest dose often 37.9 µM), for the others: at the top dose activity change, negative = inhibition, most hits filed as inhibitors | Lassa virus pseudotype entry inhibition, cell reporter | 1.2% of 300,000 active | AID 540256; calls by dose curve; tested in HEK293 cells; further: potency means the concentration at half of the fitted maximal effect; nearly all actives have a fitted effect of over 50% in size
# Vaccinia mCherry – inhibitors of vaccinia virus infection (mCherry reporter signal) | Potency, µM (top dose mostly 36.5 µM), for the others: at the top dose activity change, negative = inhibition, hits mostly inhibitors | 0.63% of 310,000 active | AID 720579 | Vaccinia virus mCherry reporter infection, fluorescence; calls by dose curve; tested in A549 cells; further: potency means the concentration at half of the fitted maximal effect; nearly all actives have a fitted effect of over 35% in size
# MARV entry inh – inhibitors of Marburg virus binding or cell entry. Marburg virus pseudotyped entry inhibition, cell reporter. AID 540276. Potency, µM (highest dose often 37.8 µM), inactives show at the top dose activity change, negative = inhibition, actives largely listed as inhibitors. 1.8% of 300,000 active; calls by dose curve; tested in HEK293 cells; further: potency means the concentration at half of the fitted maximal effect
# Starred values were filed as active, the others as inactive; i = inactive; u = inconclusive; x = no result shown; ! = not active in a repeat; [ ] = another dose, or the depositor's remark. Sampled rows, rich in hits. Any-hit rate of the full collection: about 6.5%. On the % scale 0 is the no-effect control and ±100 the full control effect.
SMILES,HCMV inh,VACV Venus inh,FMDV inh,LASV entry inh,Vaccinia mCherry,MARV entry inh
COc1cc(OC)c(NC(=O)N2CCc3cc(S(=O)(=O)N4CCC(C)CC4)ccc32)cc1Cl,u,-22%,-13%,u,-28%,-1%[46.1 µM]
Cc1ccc(Nc2nc(N)nc(CN3CCc4ccccc4C3)n2)cc1,19,x,-17%,23µM*,x,u
CCOc1c2c(c(-c3ccc4c(c3)OCO4)c3cc(OC)c(OC)cc13)C(=O)OC2,x,4µM*,x,x,u,x
COc1ccc(C)cc1NS(=O)(=O)c1ccc(-c2cnc(C3CC3)o2)cc1,-103*,u,u,u,u,x
O=C(NCC1Cc2cc(F)cc(-c3cnccn3)c2O1)c1cccc(-c2ccccc2F)c1 (stereo unspecified),x,-13%,0%,x,i,x
COc1cccc(-c2nnc(SCC(=O)N3CCCC3=O)n2-c2ccccc2)c1,0,-12%,x,16%,i,3%
C=C1CC2(OC1=O)c1ccccc1CCc1ccccc12,-97*,14µM*,22µM*,20µM*,u,u
CCOC(=O)N1CCN(C(=O)CSc2nc3ccccc3c(=O)n2-c2ccccc2)CC1,12,-21%,u,8.9µM*,x,-28%
CCOC(=O)c1c(Oc2ccc(C(C)=O)cc2)nnc(-c2ccccc2)c1-c1ccccc1,-20,-3%,u,-25%[46.1 µM],-12%,u
C[C@H]1Cn2cnc(C(=O)N(C)Cc3ccccc3)c2C(=O)N1,-8,x,x,x,x,x
OCCC(N1CCOCC1)C(O)(c1ccccc1)c1ccccc1 (stereo unspecified),23,x,x,x,x,x
NC1(C#Cc2ccc3oc(=O)c(-n4cc(C5(O)CCCCC5)nn4)cc3c2)CCCCC1,-3,-10%,2%,x,i,x
O=C(NCCc1ccc(F)cc1)Nc1ccc([N+](=O)[O-])cc1,-14,-19%,2%,28%[46.1 µM],i,u
Nc1ccc(-c2nc3ccccc3[nH]2)cc1,127,7%,10%,x,30%,x
Cc1nc(-c2ccc(S(=O)(=O)Nc3cc(Cl)ccc3C)cc2)co1,29,1%,33%,-10%[46.1 µM],-6%,x
Cc1nnc2n(c1=O)N=C(c1ccc(Cl)cc1)CS2,186,-6%,7%,u,-13%,u
NC[C@@H](O)c1ccc(O)c(O)c1,x,-6%,31%,x,i,14µM*
CN(C)C(=O)OC1=C(c2ccccc2)Sc2ccccc2-n2cccc21,x,-11%,-11%,x,i,x
CC(Nc1oc(-c2ccc(COc3ccccc3)o2)nc1C#N)c1ccccc1 (stereo unspecified),-79*,-29%,-13%,u,u,-1%[46.1 µM]
O=C(CCCCCn1c(=O)c2sccc2n(CC(=O)Nc2ccccc2F)c1=O)NCc1ccc2c(c1)OCO2,-31,-3%,-8%,-24%[46.1 µM],-6%,5%[46.1 µM]
Cc1cc(C)nc(-c2cccc3c2OC(CNC(=O)C2CCOC2)C3)n1 (stereo unspecified),x,-4%,-15%,x,-8%,x
COc1ccc(/C=C(/C(=O)c2ccc(Cl)cc2Cl)n2cncn2)cc1,-16,x,u,11%,x,-2%
COc1cc2c(cc1OC)C(c1c(O)n(CCc3ccccc3)c(=S)[nH]c1=O)NCC2 (stereo unspecified),-64*,-9%,5%,11%[46.1 µM],-14%,8%[46.1 µM]
Cc1cc(C(=O)NCCC2=CCCCC2)c(C)o1,107,x,1%,u,x,15µM*
Cc1ccc(C(=O)Nc2ccccc2N2CCCCC2)cc1[N+](=O)[O-],-12,-7%,u,x,i,x
SMILES,HCMV inh,VACV Venus inh,FMDV inh,LASV entry inh,Vaccinia mCherry,MARV entry inh
COc1ccc(CCNC(=O)c2cc3c(=O)oc4ccc(C)cc4c3s2)cc1OC,-1,8%,-26%,14%[46.1 µM],-1%,-17%[46.1 µM]
C[C@H]1CNC(=O)c2c(C(=O)Nc3ccc(CNC(=O)OC(C)(C)C)cc3)ncn21,u,u,28µM*,x,u,x
COc1ccc(CCNC(=O)CCCn2c(=O)c3ccccc3n(CC(=O)Nc3ccccc3C)c2=O)cc1OC,10,-4%,-17%,14%[46.1 µM],1%,u
COc1ccc(NC(=O)CN2C(=O)C3(SCC(=O)N3c3cccc(OC)c3)c3ccccc32)cc1 (stereo unspecified),16,-5%,0%,7%[46.1 µM],6%,x
COc1ccc(/C=N/NC(=O)c2[nH]c3ccc(Br)cc3c2-c2ccccc2)c(C(=O)O)c1OC,-63*,u,-16%,-27%,i,-24%[46.1 µM]
O=C(Nc1cc(Sc2ccccn2)cc([N+](=O)[O-])c1)c1ccc([N+](=O)[O-])cc1,-29,u,22µM*,u,-21%,u
COC(=O)[C@H](CC(C)C)NS(=O)(=O)NC(=O)OC(C)(C)C,x,-10%,x,x,-16%,x
COc1cccc(OCc2cc(=O)n3c(-c4ccccc4)csc3n2)c1,18,-25%,-4%,10%[46.1 µM],u,u
CC(C)(C)S(=O)(=O)N1Cc2cc(CO)ccc2[C@H]1CCO,10,x,x,x,x,x
Cc1cccc(NC(=O)Cn2c(=O)n(CC3CCC(C(=O)NCCc4ccccc4)CC3)c(=O)c3ccccc32)c1 (stereo unspecified),25,u,-8%,u,u,13%[46.1 µM]
CCOC(=O)c1cc(-c2ccc(C)cc2)n(CCC(=O)Nc2ccc(OC)c(OC)c2)c1C,-10,-6%,-5%,x,-17%,u
CN(C)CCC=C1c2ccccc2C=Cc2ccccc21,14,-16%,-26%,8.2µM*,-9%,6.5µM*
CN1C(=O)/C(=C\c2ccccc2F)Sc2ccc(C(=O)NC3CCN(Cc4ccccc4)CC3)cc21,-71*,x,u,x,x,x
CCCCn1cc(S(=O)(=O)c2ccc(Cl)cc2)c(=O)c2cc(F)c(N3CCCCC3)cc21,-1,-9%,-18%,0%[46.1 µM],i,x
COc1ccc(N2CC(O)(c3ccc(OC(F)F)cc3)[N+]3=C2CCCC3)cc1 (stereo unspecified),-33,-1%,-25%,3%,-15%,u
Cc1ccccc1C(=O)Nc1cc2c(cc1N1CCOCC1)n(C)c(=O)n2C,38,-6%,0%,0%[46.1 µM],-10%,10%[46.1 µM]
CCCOc1ccc(N2C(=O)CC(NCc3cccs3)C2=O)cc1 (stereo unspecified),11,11µM*,-9%,-5%,x,0%
c1ccc(-n2nnnc2Sc2ncnc3sc4c(c23)CCCC4)cc1,-7,-6%,28µM*,u,-13%,u
CC(=O)N1CCN(Cc2nc3cc(NC(=O)c4ccc(Cl)cc4)ccc3n2C)CC1,-80*,-22%,u,-17%,-7%,-19%
O=C(Nc1ccc2nc(SCC(=O)N3CCOCC3)sc2c1)c1ccccc1Cl,-83*,-26%,u,3%[46.1 µM],-20%,14%[46.1 µM]
NC(=O)CCN1CC(c2cc(Cl)c(N)c(Cl)c2)=CC1=O,-20,x,x,x,x,x
C=CCNc1ncnc2c1cnn2-c1ccc(C)cc1C,89,-23%,19%,x,i,x
CCN(CCNC(=O)c1ccc(CSc2nc3ccncc3[nH]2)cc1)c1ccccc1,-25,-11%,-16%,u,-12%,-43%
CCOC(=O)C(Oc1ccc2c(-c3ccc(OC)cc3)cc(=O)oc2c1C)c1ccccc1 (stereo unspecified),-24,x,u,13µM*,x,u

# Source: PubChem (National Center for Advancing Translational Sciences (NCATS))
